Among all 48,000 compounds or so, about 13,000 (27%) showed an effect of 50% or more. Some of the results follow.
Test system: Wolbachia pipientis
Assay: Anti-Wolbachia Cell-Based Screen
Assay type: functional
Set-up: scale not given: in the data most compounds retested in dose-response had high values
Conditions: 5 µM

Compound | Percent Effect
Cc1nc(CN2CCC(O)(c3ccccc3F)CC2)c2ccccn12.O=C(O)CC(O)(CC(=O)O)C(=O)O | 94.96%
CS(=O)(=O)c1cncnc1C1CCCNC1.Cl (configuration not stated) | 112%
CC(C)c1ccc(-c2nnn(CCNS(C)(=O)=O)n2)cc1 | -15.95%
O=C([C@@H]1CCCO1)N1CCN(Cc2ccncc2)c2ncccc2C1 | 98.82%
Nc1cc(-c2cc(C(=O)O)ccc2Cl)c2cc[nH]c2n1 | 2.257%
Cc1ccnn1-c1ccc(C(=O)N2CCN(c3cnccn3)CC2)cc1 | 15.98%
Cc1ccc(SCCN(C)C(=O)c2cn(CCN)nn2)cc1 | 1.127%
Cc1nn(C)c(C)c1-c1c(-c2ccccc2)ncn1[C@H](CO)C(=O)O | -8.389%
CCc1c(C)sc2ncnc(N3CC[C@@H](N4CCC(O)CC4)[C@H](O)C3)c12 | -2.578%
COc1cccc(OCCNC(=O)CN2CCN(C)CC2C)c1 (configuration not stated) | 0.3417%
CC1(C)CN(C(=O)Nc2cc(C(F)(F)F)c[nH]c2=O)CCO1 | 99.91%
COc1cccc(CN2CC[C@H]3[C@@H](C2)[C@H](c2ccsc2)CN3C(C)=O)c1 | 146.6%
O=c1cc(N2CCNCC2)cnn1CCc1ccc(F)cc1 | -7.094%
Cc1cccc(C(=O)N2CCCC2c2c(C)n[nH]c2C)c1 (configuration not stated) | 0.2093%
O=C(CC1CCN(c2cccnn2)CC1)Nc1nncs1 | 96.76%
CC1CCCCN1C(=O)c1nc2c(n1C(C)C)CCN(C)C2.O=C(O)C(F)(F)F (configuration not stated) | 0.8763%
Cc1cnc(C)c(-c2cc(O)c3c(c2)CN(c2nccs2)CCO3)n1 | -4.792%
COc1ccccc1C1Cn2c(C)cnc2CN1Cc1ccc(C)nc1 (configuration not stated) | 131%
CCc1c(C)nc2n(c1=O)CC(C(=O)Nc1nccs1)CS2 (configuration not stated) | 17.24%
COc1ccsc1C(=O)NC1CCN(c2ccc(C#N)cc2)CC1 | -30.88%
CSCC(=O)N1CCN(CC(O)C(C)(C)C)CC1 (configuration not stated) | -10.26%
Nc1cc(-c2c[nH]nc2C2CCCN2CCCc2ccccc2)ccn1 (configuration not stated) | 114.8%
COc1ccccc1N1CC(NC(=O)Cn2cc(C)nn2)CC1=O (configuration not stated) | 83.28%

Compound | Percent Effect
CC1=C(C#N)C(=O)NC(=O)/C1=C\c1c(C)nn(-c2ccc(C)cc2)c1O | 117.9%
N[C@@H]1CCCN(C(=O)Cc2c[nH]c3ccccc23)[C@H]1c1ccccc1F | 92.02%
CCOCc1ncn2c1CN(S(=O)(=O)c1ccc(C)cc1)CC2 | 1.086%
Cc1nccn1-c1cc(CNC(=O)N2CCSCC2)ccn1 | -3.633%
CC(=O)N1CCc2[nH]cnc2C12CCN(CC1CCOC1)CC2 (configuration not stated) | -0.2967%
CCOCCCNC(=O)Cc1cccc(F)c1 | 2.614%
CCc1ccc(CN(CCCn2ccnc2)Cc2ccc(C)s2)o1.O=C(O)CC(O)(CC(=O)O)C(=O)O | -10.6%
O=C(N[C@@H]1CCNC[C@H]1O)c1ccc(F)c(Cl)c1 | -18.82%
Cc1cc(N(C)C)nc(NC2CCc3nc(C)nn3C2)n1 (configuration not stated) | 0.6524%
O=C(Nc1ccc(S(=O)(=O)Nc2ccccc2)cc1)N1CCCC1 | 10.15%
Cc1ncsc1-c1nnc(C2CCN(Cc3cccc(F)c3F)CC2)o1 | 117.8%
CCn1cc(CNc2ccc(Br)c(OC)c2)cn1 | 3.911%
Cc1ccccc1C1CCCN1Cc1ccc(S(=O)(=O)N(C)C)o1 (configuration not stated) | 160.2%
Cc1cnn(CC2CN(CCN3CCCC3=O)CCO2)c1 (configuration not stated) | -2.569%
CC(C)c1nc(C2CCCN(C(=O)c3nccn4ccnc34)C2)no1 (configuration not stated) | 101.8%
NC(=O)CCN1C(=O)CC(Cc2ccc(F)cc2)C1=O (configuration not stated) | 3.459%
CNc1cc(CCNC(=O)c2cccnc2)nc(-c2ccncc2)n1 | -9.73%
Cn1c(=O)c2cc(C(=O)NCCOCC(F)(F)F)ccc2n(C)c1=O | 109.9%
CCN(CC)S(=O)(=O)N(C)Cc1ccncc1 | -6.423%
Cn1ccnc1CN1CCC2(CC1)CN(Cc1cccnc1)C(=O)CO2.O=C(O)C(F)(F)F.O=C(O)C(F)(F)F | -2.822%
Cc1noc([C@@H]2CCCN2C(=O)C2CCN(C(=O)C3CCC3)CC2)n1 | -13.41%
CN(C)S(=O)(=O)N1CC[C@H]2OCC[C@@]2(COc2cccnc2)C1.O=C(O)C(F)(F)F | 7.883%
CC(=O)c1ccc(-c2cnn(CC(=O)Nc3ccnn3C)c2)nc1 | -6.817%

Compound | Percent Effect
O=C(C1CCSCC1)N1CC[C@H]2OCC[C@@]2(COCC2CC2)C1 | -16.75%
CC(C)n1cnnc1Cn1c(=O)ccc2ccccc21 | -18.72%
CC(C1CCN(Cc2ccccc2OC(F)F)CC1)N1CCOCC1 (configuration not stated) | 23.13%
Cc1ccc(-c2nc(C(=O)N3CCCCC3CNS(C)(=O)=O)cs2)cc1 (configuration not stated) | 5.411%
CCCN(Cc1cccnc1)C(=O)C1CCCN(C)C1 (configuration not stated) | -0.4884%
CS(=O)(=O)NCC1CCCCN1Cc1cccc(C#N)c1 (configuration not stated) | 20.87%
Cc1nc(-c2cnn(C)c2)nc2c1CN(C(=O)c1cccnc1)CC2 | -2.218%
CNC(=O)CNC(=O)CC1C(=O)NCCN1Cc1ccccc1C (configuration not stated) | -0.8934%
CCn1ccnc1CN1CCN(C(C)C(=O)NC2CCCCC2)CC1 (configuration not stated) | -10.14%
CN1CC(=O)N(c2cccc(F)c2)CC12CCN(Cc1ccco1)C2 (configuration not stated) | -8.082%
CN(Cc1ccccn1)C(=O)[C@]12COC[C@H]1CN(Cc1cnn(C)c1)C2 | -17.57%
O=C(c1cccnc1)N1CCC2(CNS(=O)(=O)c3cnccc3O2)C1 (configuration not stated) | 123.8%
O=C(O)C(F)(F)F.O=C([C@H]1COC[C@H]2CN(CC3CCCC3)C[C@H]21)N1CCOCC1 | -19.66%
Cl.Cn1cc(C(=O)NCc2cncc3c2CCN(S(C)(=O)=O)C3)cn1 | 98.76%
O=C(CCc1cccnc1)N(Cc1ccsc1)CC1CCCO1 (configuration not stated) | -15.29%
CCn1cc(S(=O)(=O)NC(=O)CCc2c[nH]c3ccccc23)cn1 | 5.036%
CC1CN(C(=O)NCCCn2cncn2)CCO1 (configuration not stated) | -6.452%
Cn1c(Cn2cccn2)nnc1C1CCN(Cc2cccnc2N)CC1 | -0.4084%
O=C(CCCOc1ccc(F)cc1F)N1CCCC1Cn1cccn1 (configuration not stated) | 4.503%
Cn1cccc1CN1CCC2(CCCN(C(=O)Cc3cccnc3)C2)C1 (configuration not stated) | 5.928%
CCOCC(=O)Nc1ccc(N2CCSCC2)cc1C | -9.938%

From ChEMBL document CHEMBL3988442, “University of Dundee, Small-Polar-MMV Screening Library” (2021)
